Inconclusive results are not listed. A call without a number means that no potency is given here. Unmarked numbers belong to inactive results. The source made the active and inactive calls. Calls follow the shape of the dose curve; as a rule, active = well fitted inhibition curve with a large enough effect; inconclusive = small, poorly fitted or top-dose-only effect; inactive = flat fitted curve, though single readings scatter.
Legend:
Experiment in all cases: qHTS profiling for inhibitors of Plasmodium falciparum proliferation (AID 504749); also: nearly all actives have a fitted effect of over 60% in size
Conditions in all cases: P. falciparum in erythrocytes, SYBR Green DNA, 72 h; series mostly up to 28.7 µM
[1] = test system: CP203
Outline: (§1)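 SYBR Green fluorescence (ex 485 nm, em 535 nm) reports parasite DNA after 72 h compound exposure of infected red cells at 0.3% parasitemia, 2.5% hematocrit; signal normalized to 0.29 uM artemisinin and vehicle wells.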

[2] = test system: CP211
Outline: as §1

[3] = test system: CP215
Outline: as §1

[4] = test system: CP217
Outline: as §1

[5] = test system: CP237
Outline: as §1

[6] = test system: CP238
Outline: as §1

[7] = test system: CP247
Outline: as §1

[8] = test system: CP250
Outline: as §1

[9] = test system: CP252
Outline: as §1

[10] = test system: CP256
Outline: as §1

[11] = test system: CP260
Outline: as §1

[12] = test system: CP262
Outline: as §1

[13] = test system: CP265
Outline: as §1

[14] = test system: CP266
Outline: as §1

[15] = test system: CP268
Outline: as §1

[16] = test system: CP269
Outline: as §1

[17] = test system: CP286
Outline: as §1

[18] = test system: CP291
Outline: as §1

[19] = test system: CP297
Outline: as §1

[20] = test system: CP305
Outline: as §1
Potency is read from the fitted curve at half-maximal effect.

| SMILES | Potency [1] | Potency [2] | Potency [3] | Potency [4] | Potency [5] | Potency [6] | Potency [7] | Potency [8] | Potency [9] | Potency [10] | Potency [11] | Potency [12] | Potency [13] | outcome [14] | Potency [15] | Potency [16] | Potency [17] | Potency [18] | Potency [19] | Potency [20] |
| --- | --- | --- | --- | --- | --- | --- | --- | --- | --- | --- | --- | --- | --- | --- | --- | --- | --- | --- | --- | --- |
| CCC1(c2ccccc2)C(=O)N(COC)C(=O)N(COC)C1=O | inactive | inactive | inactive | inactive | inactive | inactive | inactive | inactive | inactive | inactive | inactive | inactive | inactive | inactive | inactive | inactive | inactive | inactive | inactive | inactive |
| O=C1OC(c2ccc(O)c(S(=O)(=O)O)c2)(c2ccc(O)c(S(=O)(=O)O)c2)c2c(Br)c(Br)c(Br)c(Br)c21 | inactive | inactive | inactive | inactive | inactive | inactive | inactive | inactive | inactive | inactive | inactive | inactive | inactive | inactive | inactive | inactive | inactive | inactive | inactive | inactive |
| CC(C)=CC1C(C(=O)OCN2C(=O)C3=C(CCCC3)C2=O)C1(C)C (stereo not given) |  | inactive | inactive | inactive | inactive | inactive | inactive | inactive | inactive | inactive | inactive | inactive | inactive | inactive | inactive | inactive | inactive | inactive | inactive | inactive |
| COP(=S)(OC)SCN1C(=O)c2ccccc2C1=O |  | inactive | inactive | inactive | inactive | inactive |  | inactive | inactive | inactive | inactive | inactive | inactive |  | inactive | inactive | inactive | inactive | inactive | inactive |
| CN1C[C@H](C(=O)N[C@]2(C)O[C@@]3(O)[C@@H]4CCCN4C(=O)[C@H](Cc4ccccc4)N3C2=O)C=C2c3cccc4[nH]cc(c34)C[C@H]21 |  | 15.1 µM (active) | 5.36 µM (active) | 1.41 µM (active) | 0.224 µM (active) | 1.41 µM (active) | 3.55 µM (active) | 3.16 µM (active) | 1 µM (active) | 4.47 µM (active) | 0.282 µM (active) | 9.53 µM (active) | 0.631 µM (active) |  | 6.75 µM (active) | 4.26 µM (active) | 0.891 µM (active) | 9.53 µM (active) | 3.38 µM (active) | 6.75 µM (active) |
| COc1ccc2c(c1OC)C(=O)O[C@H]2[C@@H]1c2cc3c(cc2CCN1C)OCO3 |  | inactive | inactive |  |  |  |  |  |  |  |  | inactive |  | inactive | inactive | inactive |  | inactive | inactive | inactive |
| CCCC(C)(COC(N)=O)COC(N)=O |  | inactive |  | inactive | inactive | inactive | inactive | inactive | inactive | inactive | inactive | inactive | inactive | inactive | inactive | inactive | inactive |  | inactive | inactive |
| CC(C)(C)NCC(O)c1ccccc1Cl (stereo not given) |  | inactive |  |  | 8.91 µM (active) |  |  | inactive |  | inactive |  | inactive | inactive |  | inactive | inactive | inactive | inactive | 13.5 µM (active) | inactive |
| CC(C)c1cccc(C(C)C)c1O |  |  | inactive | inactive | inactive | inactive | inactive | inactive | inactive | inactive | inactive | inactive | inactive | inactive |  |  | inactive |  |  | inactive |
| COc1c2c(cc3c1OCO3)CCN(C)C2 |  |  | inactive | inactive | inactive | inactive | inactive | inactive | inactive | inactive | inactive | inactive | inactive | inactive | inactive | inactive | inactive | inactive | inactive | inactive |
| CCCCCCC(=O)CCCCCC/C=C/C[C@@H](O)[C@H](O)[C@@](N)(CO)C(=O)O |  | inactive | inactive | inactive | inactive | inactive | inactive |  | inactive | inactive | inactive | inactive | inactive | inactive | inactive | inactive | inactive | inactive | inactive | inactive |
| O=C1c2ccccc2C(=O)C1C(=O)C(c1ccccc1)c1ccccc1 |  | inactive | inactive | inactive | inactive | inactive | inactive | inactive | inactive | inactive |  | inactive | inactive | inactive | inactive | inactive | inactive | inactive | inactive | inactive |
| O=C1Nc2ccc(Cl)cc2C(c2ccccc2Cl)=NC1O (stereo not given) |  | inactive |  | inactive | inactive | inactive | inactive | inactive | inactive | inactive | inactive |  | inactive | inactive | inactive | inactive | inactive | inactive | inactive | inactive |
| Nc1ccccc1C(=O)O |  | inactive | inactive | inactive | inactive | inactive | inactive | inactive | inactive | inactive | inactive | inactive | inactive |  | inactive | inactive | inactive | inactive | inactive | inactive |
| CCOP(=S)(OCC)Oc1ccc2c(C)c(Cl)c(=O)oc2c1 |  |  |  |  |  |  | inactive |  |  |  |  | inactive |  |  |  |  | 10 µM (active) |  |  |  |
| Cc1ncsc1CCCl |  | inactive | inactive | inactive | inactive | inactive | inactive | inactive | inactive | inactive | inactive | inactive | inactive | inactive | inactive | inactive | inactive |  | inactive | inactive |
| C=CCN1C[C@H](C)N([C@H](c2ccc(C(=O)N(CC)CC)cc2)c2cccc(OC)c2)C[C@H]1C |  | inactive | inactive |  | 12.6 µM (active) | inactive |  |  |  |  |  |  |  | inactive | inactive | inactive |  | inactive |  | inactive |

Source: PubChem BioAssay (NCATS)
